Measured values from the supplement of paper PMC10849652.
Of roughly 7,900 targets only a part is listed; those with a hit were picked by preference. About 0.6% of all pairs of compound and target were hits.

Key:
Assay in all cases: log2 fold change, soluble protein after heating vs DMSO (PISA); higher = thermal stabilisation; K562 cells, 10 uM, 30 min; active = over 0.2 and 3.5 SD of the protein, either way, in both replicates (recomputed)
ZNF217 = ZNF217 (UniProt O75362)
In short: (§1)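 K562 cells at 2×10^6 cells/mL were given 10 μM compound for 30 min. Aliquots then went through 3 min of heating across 48°C-58°C, were pooled, and were extracted in PBS with 0.5% NP-40 at 4°C, and the supernatant after 21,000xg for 90 min was quantified by TMTpro 16plex LC-MS/MS with channel sums equalised. Thermal stability relative to control samples, from duplicates, is given as log2 fold change.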

ZNF239 = ZNF239 (UniProt Q16600)
Chain of ZNF239 (Q16600 whole entry, looked up): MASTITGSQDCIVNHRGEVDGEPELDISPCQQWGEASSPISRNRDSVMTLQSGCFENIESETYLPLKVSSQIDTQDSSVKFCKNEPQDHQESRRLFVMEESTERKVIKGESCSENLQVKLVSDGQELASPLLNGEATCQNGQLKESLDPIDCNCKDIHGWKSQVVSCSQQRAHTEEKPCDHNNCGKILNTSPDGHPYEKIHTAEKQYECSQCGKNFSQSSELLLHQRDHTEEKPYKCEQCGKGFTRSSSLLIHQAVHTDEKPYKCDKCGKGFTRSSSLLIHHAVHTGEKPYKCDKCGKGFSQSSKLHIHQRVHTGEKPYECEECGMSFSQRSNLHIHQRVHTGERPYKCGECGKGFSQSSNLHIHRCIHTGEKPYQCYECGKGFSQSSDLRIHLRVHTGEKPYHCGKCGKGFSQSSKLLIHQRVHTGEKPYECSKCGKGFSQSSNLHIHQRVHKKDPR
In short: as §1

ZNF511 isoform 1 = ZNF511 isoform 1 (UniProt Q8NB15)
Chain of ZNF511 isoform 1 (Q8NB15 whole entry, looked up, canonical isoform): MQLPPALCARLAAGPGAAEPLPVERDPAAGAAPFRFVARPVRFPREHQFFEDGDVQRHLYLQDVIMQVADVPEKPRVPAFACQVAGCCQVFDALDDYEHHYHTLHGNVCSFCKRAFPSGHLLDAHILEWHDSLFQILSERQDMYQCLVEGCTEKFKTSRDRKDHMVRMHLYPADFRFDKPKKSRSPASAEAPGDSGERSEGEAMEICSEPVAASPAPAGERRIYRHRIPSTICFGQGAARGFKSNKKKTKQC
In short: as §1

ZNF579 = ZNF579 (UniProt Q8NAF0)
Chain of ZNF579 (Q8NAF0 whole entry, looked up): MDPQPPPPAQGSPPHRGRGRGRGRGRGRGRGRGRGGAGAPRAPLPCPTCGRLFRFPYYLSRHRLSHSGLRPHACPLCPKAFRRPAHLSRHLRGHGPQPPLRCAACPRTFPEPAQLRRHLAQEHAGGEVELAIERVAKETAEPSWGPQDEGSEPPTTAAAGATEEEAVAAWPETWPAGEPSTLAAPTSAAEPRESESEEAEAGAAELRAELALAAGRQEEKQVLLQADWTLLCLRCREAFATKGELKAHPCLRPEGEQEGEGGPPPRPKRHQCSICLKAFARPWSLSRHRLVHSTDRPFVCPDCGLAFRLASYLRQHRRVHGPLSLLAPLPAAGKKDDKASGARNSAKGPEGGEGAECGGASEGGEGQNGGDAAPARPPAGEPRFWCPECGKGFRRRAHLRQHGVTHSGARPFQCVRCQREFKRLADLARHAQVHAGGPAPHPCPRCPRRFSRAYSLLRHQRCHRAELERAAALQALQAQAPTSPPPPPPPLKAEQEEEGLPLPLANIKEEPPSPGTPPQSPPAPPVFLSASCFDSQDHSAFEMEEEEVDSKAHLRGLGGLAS
In short: as §1

ZNF580 = ZNF580 (UniProt Q9UK33)
Chain of ZNF580 (Q9UK33 whole entry, looked up): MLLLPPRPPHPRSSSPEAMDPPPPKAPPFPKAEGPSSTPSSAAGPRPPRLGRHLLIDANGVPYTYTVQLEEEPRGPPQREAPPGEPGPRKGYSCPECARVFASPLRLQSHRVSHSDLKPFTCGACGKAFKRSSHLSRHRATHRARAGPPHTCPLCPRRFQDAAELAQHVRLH
In short: as §1

ZNF609 = ZNF609 (UniProt O15014)
Chain of ZNF609 (O15014 whole entry, looked up): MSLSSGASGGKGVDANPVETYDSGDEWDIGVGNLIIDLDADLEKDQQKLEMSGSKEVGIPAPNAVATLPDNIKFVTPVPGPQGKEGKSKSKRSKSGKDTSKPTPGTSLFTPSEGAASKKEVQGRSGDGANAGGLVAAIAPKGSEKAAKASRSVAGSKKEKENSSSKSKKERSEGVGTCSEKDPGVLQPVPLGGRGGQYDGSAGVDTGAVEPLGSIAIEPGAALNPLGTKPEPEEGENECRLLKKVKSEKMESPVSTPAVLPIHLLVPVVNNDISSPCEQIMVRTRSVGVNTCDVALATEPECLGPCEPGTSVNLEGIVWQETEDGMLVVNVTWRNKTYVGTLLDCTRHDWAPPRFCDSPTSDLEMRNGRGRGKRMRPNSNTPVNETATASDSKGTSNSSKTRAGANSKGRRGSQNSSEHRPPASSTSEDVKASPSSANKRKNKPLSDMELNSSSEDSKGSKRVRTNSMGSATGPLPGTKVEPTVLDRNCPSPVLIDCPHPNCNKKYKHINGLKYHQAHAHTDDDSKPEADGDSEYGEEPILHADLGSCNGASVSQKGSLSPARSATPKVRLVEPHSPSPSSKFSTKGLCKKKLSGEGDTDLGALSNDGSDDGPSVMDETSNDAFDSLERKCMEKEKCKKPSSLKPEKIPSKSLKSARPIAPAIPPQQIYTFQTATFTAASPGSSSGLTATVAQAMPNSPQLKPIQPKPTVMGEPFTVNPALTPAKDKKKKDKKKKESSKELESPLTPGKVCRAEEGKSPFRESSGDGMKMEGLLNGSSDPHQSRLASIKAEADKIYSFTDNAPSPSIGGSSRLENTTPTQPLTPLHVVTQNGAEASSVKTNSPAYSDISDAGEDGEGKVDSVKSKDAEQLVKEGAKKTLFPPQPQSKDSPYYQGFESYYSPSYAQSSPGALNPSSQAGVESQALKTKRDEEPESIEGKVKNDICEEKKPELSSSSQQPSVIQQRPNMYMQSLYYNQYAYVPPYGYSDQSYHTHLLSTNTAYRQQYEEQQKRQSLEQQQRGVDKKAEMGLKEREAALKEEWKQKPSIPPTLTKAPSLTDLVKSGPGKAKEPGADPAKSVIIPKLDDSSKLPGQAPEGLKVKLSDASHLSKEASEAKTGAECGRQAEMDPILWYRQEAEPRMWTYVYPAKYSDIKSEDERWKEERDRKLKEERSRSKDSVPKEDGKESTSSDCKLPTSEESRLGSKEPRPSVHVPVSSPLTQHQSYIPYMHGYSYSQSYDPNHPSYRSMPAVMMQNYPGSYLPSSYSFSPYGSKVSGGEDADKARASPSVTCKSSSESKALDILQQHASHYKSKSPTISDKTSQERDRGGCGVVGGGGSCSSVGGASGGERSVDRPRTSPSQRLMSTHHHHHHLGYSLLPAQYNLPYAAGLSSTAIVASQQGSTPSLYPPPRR
In short: as §1

ZNF622 = ZNF622 (UniProt Q969S3)
Chain of ZNF622 (Q969S3 whole entry, looked up): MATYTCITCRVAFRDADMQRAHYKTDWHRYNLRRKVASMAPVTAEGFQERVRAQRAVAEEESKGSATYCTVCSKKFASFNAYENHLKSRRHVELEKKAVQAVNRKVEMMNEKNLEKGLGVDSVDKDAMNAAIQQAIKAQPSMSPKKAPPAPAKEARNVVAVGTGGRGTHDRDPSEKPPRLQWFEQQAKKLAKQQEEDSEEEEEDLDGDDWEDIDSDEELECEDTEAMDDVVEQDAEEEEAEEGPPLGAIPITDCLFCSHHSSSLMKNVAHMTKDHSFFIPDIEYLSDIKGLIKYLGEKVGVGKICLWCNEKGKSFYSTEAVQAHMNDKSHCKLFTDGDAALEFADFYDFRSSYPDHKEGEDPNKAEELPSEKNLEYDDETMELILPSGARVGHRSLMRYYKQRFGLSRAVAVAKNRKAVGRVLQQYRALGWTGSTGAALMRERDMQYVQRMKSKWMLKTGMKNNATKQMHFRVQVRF
In short: as §1

ZRANB2 = ZRANB2 (UniProt O95218)
Chain of ZRANB2 (O95218 whole entry, looked up): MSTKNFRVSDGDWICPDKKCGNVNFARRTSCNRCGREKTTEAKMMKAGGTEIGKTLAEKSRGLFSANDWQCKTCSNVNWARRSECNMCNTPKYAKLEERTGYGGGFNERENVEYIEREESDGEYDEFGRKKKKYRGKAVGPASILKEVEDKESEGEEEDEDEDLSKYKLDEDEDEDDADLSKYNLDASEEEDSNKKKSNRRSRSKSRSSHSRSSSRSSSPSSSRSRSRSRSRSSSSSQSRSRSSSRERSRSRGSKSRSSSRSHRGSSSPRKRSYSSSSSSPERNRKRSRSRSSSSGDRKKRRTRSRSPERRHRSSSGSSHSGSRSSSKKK
In short: as §1

ZW10 = ZW10 (UniProt O43264)
In short: as §1

ZWILCH = ZWILCH (UniProt Q9H900)
Chain of ZWILCH (Q9H900 whole entry, looked up): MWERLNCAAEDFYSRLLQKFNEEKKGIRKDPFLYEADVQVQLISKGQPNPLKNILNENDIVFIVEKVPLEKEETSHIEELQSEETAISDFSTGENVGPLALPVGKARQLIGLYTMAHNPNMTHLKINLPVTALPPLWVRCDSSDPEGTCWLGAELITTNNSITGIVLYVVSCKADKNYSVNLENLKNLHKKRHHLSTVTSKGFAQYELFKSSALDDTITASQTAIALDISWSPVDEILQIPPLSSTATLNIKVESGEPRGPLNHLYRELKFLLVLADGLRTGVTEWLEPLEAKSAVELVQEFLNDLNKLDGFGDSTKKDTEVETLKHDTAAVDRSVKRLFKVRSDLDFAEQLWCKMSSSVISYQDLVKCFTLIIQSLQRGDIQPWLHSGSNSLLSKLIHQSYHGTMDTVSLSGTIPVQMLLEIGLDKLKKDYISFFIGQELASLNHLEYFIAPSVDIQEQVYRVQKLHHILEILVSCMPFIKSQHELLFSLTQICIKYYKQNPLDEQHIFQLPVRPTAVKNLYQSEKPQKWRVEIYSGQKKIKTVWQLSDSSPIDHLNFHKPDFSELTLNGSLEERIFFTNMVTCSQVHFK
In short: as §1

ZYG11B = ZYG11B (UniProt Q9C0D3)
Chain of ZYG11B (Q9C0D3 whole entry, looked up): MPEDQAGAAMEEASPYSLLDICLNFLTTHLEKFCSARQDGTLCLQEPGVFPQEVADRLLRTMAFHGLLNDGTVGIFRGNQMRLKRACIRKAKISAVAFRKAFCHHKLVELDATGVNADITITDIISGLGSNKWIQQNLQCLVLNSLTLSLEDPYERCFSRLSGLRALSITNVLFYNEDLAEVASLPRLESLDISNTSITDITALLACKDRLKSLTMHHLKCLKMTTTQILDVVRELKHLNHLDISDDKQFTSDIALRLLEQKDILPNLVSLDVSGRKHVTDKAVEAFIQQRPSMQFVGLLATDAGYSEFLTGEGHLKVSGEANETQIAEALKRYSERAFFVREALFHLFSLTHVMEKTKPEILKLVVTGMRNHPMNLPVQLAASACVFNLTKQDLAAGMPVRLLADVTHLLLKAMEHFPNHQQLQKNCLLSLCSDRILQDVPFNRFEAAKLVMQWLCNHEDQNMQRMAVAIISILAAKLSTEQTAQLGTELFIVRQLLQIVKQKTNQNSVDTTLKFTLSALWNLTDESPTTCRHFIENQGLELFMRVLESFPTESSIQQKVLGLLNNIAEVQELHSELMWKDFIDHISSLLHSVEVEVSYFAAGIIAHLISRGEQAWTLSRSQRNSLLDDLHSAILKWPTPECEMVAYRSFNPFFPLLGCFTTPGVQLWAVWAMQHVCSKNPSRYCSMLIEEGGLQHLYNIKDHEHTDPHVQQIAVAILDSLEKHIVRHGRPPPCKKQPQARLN
In short: as §1

ZNF277 = ZNF277 (UniProt Q9NRM2)
In short: as §1

Measured: log2 fold change

CS(=O)(=O)c1ccc(-c2cnc(N)c(C(=O)Nc3ccccc3)n2)cc1
inactive: ZNF217 -0.037 | ZNF239 -0.06 | ZNF511 isoform 1 -0.022 | ZNF579 0.019 | ZNF580 -0.231 | ZNF609 0.021 | ZNF622 0.066 | ZRANB2 -0.013 | ZW10 0.027 | ZWILCH -0.003 | ZYG11B 0.01

NC(=O)Nc1cc(-c2cccc(F)c2)sc1C(=O)N[C@H]1CCCNC1
inactive: ZNF217 0.016 | ZNF239 0.015 | ZNF511 isoform 1 0.007 | ZNF579 -0.008 | ZNF580 0.123 | ZNF609 0.061 | ZNF622 -0.028 | ZRANB2 0.076 | ZW10 -0.021 | ZWILCH 0 | ZYG11B -0.033

CN1CCC(CNc2ccc3ncc(-c4cccc(OC(F)(F)F)c4)n3n2)CC1
inactive: ZNF217 -0.081 | ZNF239 -0.063 | ZNF277 0.077 | ZNF579 0.103 | ZNF580 0.054 | ZNF609 -0.134 | ZNF622 0.03 | ZRANB2 0.01 | ZW10 -0.108 | ZWILCH -0.085 | ZYG11B -0.113
